# Assay outcomes: PubChem BioAssay, Broad Institute
# An excerpt weighted towards active compounds, which were near 7.7% of everything screened.
# NOMO-1 viab – STK33 inhibitor candidate reducing NOMO-1 cell viability; inhibition, % (concentration not given with the values); NOMO-1 AML viability, CellTiter-Glo luminescence, 72 h; 37,000 tested, 7.5% active; in the data active = inhibition above about 80%; inconclusive = no clear call, values can overlap the other calls
# PD-1 reverse act – reversal of PD-1 mediated T-cell inhibition | primary human CD4 T cells, PD-L1 beads, CellTiter-Glo 96 h | activation, % (no concentration beside the values) | 29,000 tested, under 10 active | AID 2316; call rule not given here;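 note: 0% = median vehicle wells and 100% = positive control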
# Shh pathway inh – Sonic Hedgehog pathway inhibition; Shh-LIGHT2 Gli-luciferase reporter, 30 h; inhibition, % (concentration not given with the values); 22,000 tested, 2.1% active;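 active = mean inhibition across valid replicates above about 65%, limit read from the data; inconclusive = mean under the limit, yet half or more replicates past it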;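 note: pathway switched on by Shh-conditioned medium diluted 1 in 25 in low serum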
# * marks the source's active call; other numbers are inactive results; u = inconclusive; x = no result given.
SMILES,NOMO-1 viab,PD-1 reverse act,Shh pathway inh
C[C@@H]1CN([C@@H](C)CO)C(=O)c2cc(NC(=O)Nc3cccc4ccccc34)ccc2O[C@@H]1CN(C)CC1CCCCC1,118.2*,-2.7,39.1
C[C@@H]1CN([C@H](C)CO)C(=O)c2cccc(NC(=O)Nc3ccc4c(c3)OCO4)c2O[C@H]1CN(C)Cc1ccc(C(=O)Nc2ccccc2N)cc1,126.9*,-1.5,x
C[C@@H]1CN([C@@H](C)CO)C(=O)c2cccc(NC(=O)NC3CCCCC3)c2O[C@H]1CN(C)CC1CC1,25.2,x,29.0
CCCCC(=O)O[C@H]1CCC2C3CCc4cc(O)ccc4C3CC[C@@]21C (some centres not stated),54.4,x,61.5
COc1cccc(C2CC(=O)NC(SCC(=O)Nc3ccccc3Cl)=C2C#N)c1OC (configuration not stated),-8.0,2.9,x
O=c1cc(-c2ccc(O)cc2)oc2cc(OC3OC(CO)C(O)C(O)C3OC3OCC(O)(CO)C3O)cc(O)c12 (configuration not stated),-10.3,0.1,1.8
CCOC(=O)c1nnn2c1nc(Sc1nc3ccccc3o1)c1ccccc12,115.5*,-5.2,-0.7
Cc1ccc(C(=O)CC2(O)C(=O)N(CC(N)=O)c3ccccc32)s1 (configuration not stated),-1.2,2.5,x
O=C(CNS(=O)(=O)c1cc(Cl)ccc1Cl)Nc1ccc(Oc2ccccc2)cc1,18.1,-0.9,x
CC(=O)Nc1ccc(Br)c(C(F)(F)F)c1,14.2,-1.2,-16.3
C[C@@H]1CN([C@H](C)CO)C(=O)c2cc(NC(=O)Nc3ccc(C(F)(F)F)cc3)ccc2O[C@H]1CN(C)Cc1ccccc1,76.3,-5.2,10.5
O=C(CN1C(=O)C2C3C=CC(C4CC34)C2C1=O)Nc1ccc(Oc2ccc(Br)cc2)cc1 (configuration not stated),85.7*,-1.7,x
CC(C)NC(=O)Nc1ccc2c(c1)CC(=O)N([C@@H](C)CO)C[C@@H](C)[C@@H](CN(C)S(=O)(=O)c1ccc(Cl)cc1)O2,60.2,-0.6,23.1
O=c1cc(N2CCOCC2)oc2c(-c3ccccc3)cccc12,124.8*,-15.8,70.7*
Cc1ccc(S(=O)(=O)Nc2ccc3c(c2)CC(=O)N([C@H](C)CO)C[C@@H](C)[C@@H](CN(C)Cc2ccc(Cl)c(Cl)c2)O3)cc1,116.3*,-4.7,35.2
COc1ccc(NC(=O)Nc2cccc3c2O[C@H](CN(C)Cc2ccc(Oc4ccccc4)cc2)[C@H](C)CN([C@H](C)CO)C3=O)cc1,43.9,-1.1,24.3
Cc1ccc(S(=O)(=O)N(C)C[C@@H]2Oc3ccc(NC(=O)CCC(F)(F)F)cc3CC(=O)N([C@H](C)CO)C[C@H]2C)cc1,-10.9,x,-41.1
C[N+]12CCCCC1C(CN1C(=O)c3ccccc3C1=O)CCC2 (configuration not stated),11.6,0.4,x
COc1ccc(OCC(O)CNC(C)(C)C)cc1 (configuration not stated),3.5,-0.3,8.3
Cc1ccnc(SCC(=O)c2ccc([N+](=O)[O-])cc2)n1,27.9,1.0,x
Cc1cccc(C)c1OCC(=O)Nc1cccnc1,31.8,-1.5,x
C[C@@H]1CN([C@H](C)CO)C(=O)Cc2cc(NC(=O)Nc3ccccc3)ccc2O[C@H]1CN(C)CC1CC1,-14.4,2.7,-25.6
CC1CCN(S(=O)(=O)c2ccc(NC(=O)c3ccc(C(C)(C)C)cc3)cc2)CC1,114.2*,-0.3,-60.7
CSc1ccc(S(=O)(=O)NCc2ccccn2)cc1,13.4,-1.4,x
COc1ccc(C(=O)NCCn2cc(SC(C)c3ccccc3)c3ccccc32)cc1 (configuration not stated),128.8*,-1.1,77.6*
SMILES,NOMO-1 viab,PD-1 reverse act,Shh pathway inh
C[C@]12CC[C@@H]3c4ccc(O)cc4CC[C@H]3[C@@H]1CC[C@@H]2O,87.3*,x,90.9*
CN(C)c1nc(-c2ccc(Cl)cc2)[nH]c(=O)n1,-3.3,-0.2,-9.9
Cc1ccc(S(=O)(=O)N(C)C[C@@H]2Oc3ccc(NC(=O)CCC(F)(F)F)cc3CC(=O)N([C@@H](C)CO)C[C@@H]2C)cc1,133.7*,0.3,4.7
C[C@H]1CN([C@@H](C)CO)C(=O)c2cccc(NC(=O)Nc3ccccc3)c2O[C@H]1CN(C)Cc1ccc2c(c1)OCO2,20.7,1.6,-18.6
C[C@H]1CN([C@@H](C)CO)C(=O)Cc2cc(NC(=O)Nc3ccccc3)ccc2O[C@H]1CN(C)S(=O)(=O)c1ccc(Cl)cc1,113.2*,-0.8,10.9
COc1ccc(C(=O)CSc2nnc(-c3ccccc3)n2-c2ccc(Br)cc2)cc1,26.1,x,x
c1coc(CCC2NCCn3cccc32)c1 (configuration not stated),56.5,-3.9,3.4
CC(C)=CCc1c(O)cc2oc3c(CC=C(C)C)c(O)c(O)c(CC=C(C)C)c3c(=O)c2c1O,x,x,102.5*
On1c(-c2ccccc2Cl)nc2c1CCc1nonc1-2,-10.2,0.0,-9.8
O=C(CSc1ncnc2sc(-c3ccccc3)cc12)c1ccc2c(c1)OCCO2,19.8,-0.2,-24.6
CCOC(=O)c1ccccc1NC(=O)CSc1nc2ccccc2[nH]1,17.5,-1.1,x
